Measured values from PubChem BioAssay AID720700 (The Scripps Research Institute Molecular Screening Center, 2013).
Screen size: about 370,000 compounds; about 3,100 (0.84%) were called active. Cut-off read from the data, not from the text of the source: active = inhibition above about 9.5%; inactive = the rest. Shown is part of a subset that was picked to be rich in actives.

What follows are compounds tested against 1-phosphatidylinositol 4,5-bisphosphate phosphodiesterase gamma-1 (Homo sapiens) (UniProt P19174) (assay: blockers of human PLCG1 activity – biochemical, fluorescence, purified enzyme, primary screen (AID 720700)). Conditions: purified PLC-gamma1, fluorogenic substrate, at 12.2 µM, stronger effect = higher value.
Sequence of 1-phosphatidylinositol 4,5-bisphosphate phosphodiesterase gamma-1 (Homo sapiens) (P19174 whole entry, looked up): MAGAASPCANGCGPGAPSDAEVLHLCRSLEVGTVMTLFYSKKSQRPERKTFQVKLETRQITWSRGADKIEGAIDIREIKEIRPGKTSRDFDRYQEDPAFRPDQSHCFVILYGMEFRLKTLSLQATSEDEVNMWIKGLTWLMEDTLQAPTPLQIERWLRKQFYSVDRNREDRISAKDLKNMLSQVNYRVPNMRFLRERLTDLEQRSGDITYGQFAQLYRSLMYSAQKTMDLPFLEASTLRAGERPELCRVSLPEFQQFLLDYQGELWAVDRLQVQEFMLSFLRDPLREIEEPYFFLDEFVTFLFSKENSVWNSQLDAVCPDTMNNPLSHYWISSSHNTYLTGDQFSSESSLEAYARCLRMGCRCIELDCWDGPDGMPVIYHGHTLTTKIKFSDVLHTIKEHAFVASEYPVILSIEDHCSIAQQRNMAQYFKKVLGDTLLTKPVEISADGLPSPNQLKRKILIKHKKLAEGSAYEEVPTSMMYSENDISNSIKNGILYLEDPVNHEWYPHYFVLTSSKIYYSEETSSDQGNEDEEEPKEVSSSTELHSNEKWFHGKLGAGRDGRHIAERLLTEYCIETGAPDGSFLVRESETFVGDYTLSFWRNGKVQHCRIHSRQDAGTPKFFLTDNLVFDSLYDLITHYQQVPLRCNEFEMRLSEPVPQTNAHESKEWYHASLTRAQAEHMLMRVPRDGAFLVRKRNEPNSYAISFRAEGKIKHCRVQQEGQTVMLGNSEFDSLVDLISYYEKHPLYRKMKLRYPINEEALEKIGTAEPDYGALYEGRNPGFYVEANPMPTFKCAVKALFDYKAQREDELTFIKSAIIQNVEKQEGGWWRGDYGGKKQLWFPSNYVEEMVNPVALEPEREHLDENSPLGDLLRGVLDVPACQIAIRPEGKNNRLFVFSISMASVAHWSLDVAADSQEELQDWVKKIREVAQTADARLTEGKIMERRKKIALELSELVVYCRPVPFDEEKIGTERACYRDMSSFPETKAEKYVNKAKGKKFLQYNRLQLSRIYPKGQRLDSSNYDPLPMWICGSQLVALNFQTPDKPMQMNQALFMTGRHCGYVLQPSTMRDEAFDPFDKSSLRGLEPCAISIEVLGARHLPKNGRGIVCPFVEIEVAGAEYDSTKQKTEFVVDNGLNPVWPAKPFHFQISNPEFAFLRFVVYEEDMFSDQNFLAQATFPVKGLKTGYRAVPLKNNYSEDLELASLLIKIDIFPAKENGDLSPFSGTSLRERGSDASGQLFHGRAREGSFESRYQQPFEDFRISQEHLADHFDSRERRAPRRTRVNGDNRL

inhibition, active:
Cc1ccc(N2CC(C(=O)NCCS(=O)(=O)N3CCN(c4ccccc4)CC3)CC2=O)cc1 (configuration not stated) 10.4%
CC(=O)C1=C(O)C(=O)N(c2cccnc2)C1c1ccc([N+](=O)[O-])cc1 (configuration not stated) 11.3%
COc1ccccc1C(=O)N1C(CC(=O)Nc2ccccc2C)C(=O)NC2CCCCC21 (configuration not stated) 9.7%
COc1ccccc1CCNC(=O)CN1C(=O)NC2(CCCC2)C1=O 10.4%
COc1ccc(-c2ccc(CN3C(CC(C)C)C(=O)N(Cc4cn(CC5CCCCC5)nn4)CCS3(=O)=O)cc2)cc1 (configuration not stated) 13.6%
COc1ccc(/C=C2\N=C3CCCN3C2=O)cc1 10.5%
Cc1ccc(C(=O)Nc2ccc(C)c(S(=O)(=O)N(C)C)c2)s1 12.1%
C=CCOc1ccccc1/C=N/NC(=O)Cc1ccccc1 13.9%
O=c1c2ccccc2c(-c2ccccc2)nn1Cc1ccccc1 12.3%
O=C(CSc1nnc(-c2ccncc2)n1C1CCCCC1)Nc1ccccc1 10.2%
CC(C)(C)c1ccc(C(=O)Nc2cc(Cl)c(Br)cc2C(=O)O)cc1 11%

inhibition, inactive:
c1coc(CCNc2ncnc3ccc(-c4ccc5c(c4)OCO5)cc23)c1 -114%
O=C(Nc1ccc(C(F)(F)F)cc1)c1cccc(-n2cnnn2)c1 -2.72%
CSc1ccccc1NC(=O)c1cc(Cl)sc1Cl 3.13%
COc1ccc(NS(=O)(=O)c2ccc(C)c(C(=O)NCC(c3cccs3)N3CCOCC3)c2)cc1 (configuration not stated) -3.99%
COC(=O)[C@@]12CCCCC3=C1N(CCC3)C(=O)[C@H]2CC(=O)NCc1cccc2ccccc12 3.71%
CC(C)CNC(=O)OCc1cn(Cc2ccc(F)cc2)nn1 -0.35%
Cc1ccc(C(=O)N(Cc2ccccn2)CC2CCCO2)cc1 (configuration not stated) 0.65%
COC(=O)C1=CN(c2ccc(F)c(F)c2)C=C(C(=O)OC)C1c1ccc([N+](=O)[O-])cc1 1.3%
COCCN(C(=O)CCC(=O)Nc1nccs1)C(C(=O)NCCC(C)C)c1ccc(F)cc1 (configuration not stated) 3.17%
O=C(c1cccc(N2CCCC2=O)c1)N1CCOCC1 -4.42%
O=C(C1CCN(S(=O)(=O)c2ccccc2)CC1)N1CCN(C2CCCCC2)CC1 -0.77%
C=CCN(C)CC#Cc1ccccc1 1.26%
C#CCNC(=O)C[C@H]1C[C@@]2(C(=O)OC)C(=C[C@H](C(C)C)O[C@@H]2C2CC2)N(Cc2ccco2)C1=O 0.18%
CC[C@@H](CCC(=O)N(c1ccccc1)c1ccccc1)C1CC1 -1.13%
CCOC(=O)Nc1ccc2c(c1)N(C(=O)CCCl)c1ccccc1[S@]2=O -0.45%
Fc1ccccc1C(c1nnnn1Cc1ccc2c(c1)OCO2)N1CCN(Cc2ccccc2)CC1 (configuration not stated) 0.65%
CCOc1ccc(-c2c(C)n([O-])c3c([n+]2=O)CCCC3)cc1 -0.45%
COCCN(C(=S)Nc1cccc(Cl)c1C)C(C)c1ccco1 (configuration not stated) 4.95%
C[C@@H]1CN([C@@H](C)CO)C(=O)c2cccc(NC(=O)Nc3cccc4ccccc34)c2O[C@H]1CN(C)S(=O)(=O)c1ccccc1F -11.6%
CN1c2ccc(C=O)c3c(C=O)ccc(c23)N(C)C1(C)C -156%
CCCCC1S/C(=N/N=C/c2cccs2)NC1=O (configuration not stated) -0.02%
CCOC(=O)CNC(=O)/C=C/c1c(Cl)cccc1Cl 0.18%
O=C(NCc1cccs1)C1CCCN(S(=O)(=O)c2ccc([N+](=O)[O-])cc2)C1 (configuration not stated) 3.77%
Nc1[nH]c(/C=C2/CCCCC2n2[nH]c(=O)n(-c3ccccc3)c2=O)c(Cc2ccccc2)[n+]1Cc1ccccc1 (configuration not stated) -3.57%
Cc1sc2nc(SCC(=O)c3ccc(O)c(O)c3)n(Cc3ccco3)c(=O)c2c1C 4.7%
COC(=O)c1ccc(C23CC4(C2)[C@H](CN(Cc2cccnc2)[C@@H]4c2ccccc2)C3c2ccc(Cl)nc2)cc1 (some centres not stated) 2.06%
COC(=O)C1CN(CCc2ccccc2)CCS(=O)(=O)N1Cc1ccc(F)cc1 (configuration not stated) 0.52%
N[C@@H](Cc1ccccc1)C(=O)N1CCC[C@@H]1C(=O)N1CCC2CCN(S(=O)(=O)c3ccccc3)CC21 (some centres not stated) 1.45%
O=S1(=O)c2c(cccc2N2CC[C@H](O)C2)O[C@@H]2CCN1C2 -2.5%
C=CCNc1nc(N)c([N+](=O)[O-])c(NC2CCCCC2)n1 4.77%
COc1ccc(C(C)=O)cc1COC(=O)Cn1cnc2ccccc2c1=O 5.51%
COc1ccc(NC(=O)CC2C(=O)NC3CCCCC3N2C(=O)c2ccc(F)cc2)cc1 (configuration not stated) 0.91%
CN1C(=O)c2cc(NS(C)(=O)=O)ccc2OC[C@@H]2O[C@@H](CC(=O)NCc3ccc(-c4ccccc4)cc3)CC[C@H]21 -2.2%
COCCNC(=O)c1ccc(Cn2c(SCC(=O)NCC3CCCO3)nc3ccc(Br)cc3c2=O)cc1 (configuration not stated) 0.38%
Cc1ccccc1CN1CCCCC(NC(=O)c2cccc(C#N)c2)C1=O (configuration not stated) -2.09%
COc1ccc(-c2ccc(CN3C(CC(C)C)C(=O)N(Cc4cn(CC5CCCCC5)nn4)CCS3(=O)=O)cc2)cn1 (configuration not stated) -1.63%
C=CCN1C(=O)[C@@H](CC(=O)NCC2CCCCC2)[C@]2(C(=O)OC)CCCCC=C12 -0.08%
CN(C)/C=C/c1c(C#N)c(=O)ncn1Cc1ccccc1 2.62%
COC(=O)[C@]12C[C@H](CC(=O)N3CCOCC3)C(=O)N(Cc3ccc(Cl)cc3Cl)C1=C[C@H](COCc1ccccc1)O[C@@H]2C 1.02%
Cc1n[nH]c(=O)n1-c1ccc(Oc2ccccc2)cc1 -0.23%
CCn1c2ccccc2c2cc(NC(=O)CSc3nnc(-c4ccccc4)n3-c3ccc(C)cc3)ccc21 -1.61%
CS(=O)(=O)N(CC(O)Cn1c2ccccc2c2ccccc21)c1cccc2ccccc12 (configuration not stated) -10.8%
COc1cccc(Cn2cc(COC(=O)Nc3ccc(F)cc3)nn2)c1 -1.49%
CC1CCN(c2ccc(C(=O)O)cc2NS(=O)(=O)c2ccc(Br)s2)CC1 2.88%
Cc1ccc(-n2c(SCC(=O)Nc3cccc4ccccc34)nnc2-c2ccccn2)cc1 -0.11%
Cc1nc(-c2ccc(F)cc2)c(CC(=O)Nc2cc(S(=O)(=O)N3CCCCC3)ccc2C)s1 0.89%
